The list is not random: actives were taken first. Their share in the collection is about 4.8%.
NALP1 yeast inh: blocks the NALP1 inflammasome reconstituted in yeast. S. cerevisiae NALP1/ASC/caspase-1 growth, X-gal OD620, 72 h. inhibition, % at 10 µM. hit rate 0.61% among 280,000. AID 2071; in the data active = inhibition mostly above about 24%, no sharp cut-off; inactive = mostly below about 32%
TIM10 inh: inhibits growth of TIM10 yeast strain; S. cerevisiae TIM10 strain growth, BacTiter-Glo luminescence, 24 h; inhibition, % at 10 µM; hit rate 1.4% among 330,000; AID 463195;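 active = inhibition of 40% or more at the single tested concentration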;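 note: wild-type TIM10 isogenic control strain grown at permissive 25 °C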
tim23-1 inh: tim23-1 yeast growth inhibition | inhibition, % at 20 µM | S. cerevisiae tim23-1 growth, BacTiter-Glo luminescence, 24 h | hit rate 1.3% among 330,000;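 active = growth inhibition of the mutant yeast at or above 50%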;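 note: temperature-sensitive mutant grown at 25 °C; plate controls were DMSO-treated mutant yeast for no effect and medium wells lacking yeast for full effect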
PfHsp90 yeast 2: inhibits growth of yeast expressing Plasmodium falciparum Hsp90. S. cerevisiae expressing PfHsp90, BacTiter-Glo ATP, 48 h; yeast lacking PDR1 and PDR3 efflux regulators. inhibition, % at 9.4 µM. hit rate 0.32% among 310,000. AID 504621;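 active = every replicate shows inhibition above about 80%, whatever the replicate mean, limit read from the data; inconclusive = mean inhibition reaches the set limit but some replicate falls short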;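 note: 0% = DMSO neutral controls and 100% = 20 µM radicicol positive controls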
SKKanGAS inh: blocks kanamycin growth of S. pyogenes SKKanGAS strain; BacTiter-Glo, 6 h; hit rate 1.3% among 300,000; inhibition, % at 7.5 µM;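 active = mean replicate score, as percent of positive control median, at least 50; inconclusive = mean below 50 but one replicate at or above 50; inactive = mean and every replicate below 50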;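 note: strain carries kanamycin resistance gene driven by streptokinase promoter and grows in 40 µg/ml kanamycin; loss of luminescence reflects streptokinase promoter inhibition or plain growth inhibition; 0% = median of DMSO wells and 100% = positive control at its reference dose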
tim10-1 inh: tim10-1 yeast growth inhibition. hit rate 2.2% among 330,000. inhibition, % at 20 µM. AID 463190. S. cerevisiae tim10-1 ts strain growth, BacTiter-Glo, 24 h;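 active = inhibition of at least 40%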;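 note: mutant grown at 25 °C; 0% = DMSO wells with yeast and 100% = wells holding no yeast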
* hit, by the source's call; ? = inconclusive; nt = no result given.

SMILES	NALP1 yeast inh	TIM10 inh	tim23-1 inh	PfHsp90 yeast 2	SKKanGAS inh	tim10-1 inh
CCOC(=O)c1cnc(-n2cc(C)cn2)nc1Nc1ccccc1OCC	4.2	23.7	11.1	17.2	89.6*	29.5
CC1CCCN(S(=O)(=O)c2ccc(C(=O)Nc3nnc(C4=COCCO4)o3)cc2)C1 (stereo not drawn)	25.0	-7.3	-6.9	nt	66.1*	9.9
CN1C(=O)/C(=C/c2ccccc2Cl)Sc2ccc(C(=O)N3CCCC3)cc21	8.4	2.6	10.3	3.5	99.2*	35.1
CC(=NNC(=S)N(Cc1ccccn1)Cc1ccccn1)c1cnccn1	nt	nt	nt	110.3*	nt	nt
Cc1ccc2c(c1)=C(c1sc(N(C)c3ccc(O)cc3)nc1O)C(=O)N=2	1.4	-24.1	-27.6	-1.6	80.3*	-24.7
Cc1c(-c2ccc(F)cc2)[n+](=O)c(-c2ccc(F)cc2)c(C)n1[O-]	41.9*	-1.0	7.3	nt	1.4	3.9
COC(=O)C1CCN(Cc2cn(Cc3ccccc3)nc2-c2cc3ccccc3o2)CC1	32.0*	14.9	16.1	-23.3	-8.7	14.8
Cc1cc(C(=O)Nc2ccc3ccccc3c2)c(C)o1	14.5	15.2	36.8	-7.6	-7.4	-31.4
O=C1CCCc2oc3c(cc(NS(=O)(=O)c4ccc5c6c(cccc46)C(=O)N5)c4ccccc43)c21	nt	-1.5	19.8	-2.7	53.7*	15.2
CCOc1ccc(N(CC(=O)NCC2CCCO2)S(=O)(=O)c2ccc(SC)cc2)cc1 (stereo not drawn)	34.2*	2.4	21.7	8.8	-2.8	20.6
CC1(c2nnc(Cc3ccccc3)o2)CC(c2ccccc2[N+](=O)[O-])=NO1 (stereo not drawn)	nt	-13.0	8.6	108.4*	0.3	0.0
Cc1ccc(CNC(=O)C2CC3Cn4c(nc5ccccc54)C3N2C)o1 (stereo not drawn)	nt	0.8	-9.5	13.5	-1.3	-9.6
CCOC(=O)N1CC(C)N(C(=S)Nc2ccccc2)CC1C (stereo not drawn)	nt	nt	nt	-19.2	nt	nt
OC(CNC1CCCCC1)CN1CCN(CC(O)CNC2CCCCC2)CC1 (stereo not drawn)	1.4	nt	nt	nt	nt	nt
Cc1ccc(NC(=O)c2nc(S(=O)(=O)Cc3ccccc3)ncc2Cl)cc1	-11.6	-59.2	49.9	103.8*	15.2	-113.8
Clc1cnc(N/N=C/c2ccco2)c(Cl)c1	35.4	0.6	-0.3	13.9	-3.3	10.0
Cc1ccc(CNC(=O)c2cccc(-n3cnnn3)c2)cc1	42.9*	-2.1	14.2	6.7	0.9	7.5
CC(Cc1cccs1)NC(=O)Nc1ccc(Cl)cc1 (stereo not drawn)	-27.9	13.2	24.5	5.9	15.7	35.9
COc1ccc(S(=O)(=O)N[C@@H](C)C(=O)OCC(=O)Nc2cc3oc4ccccc4c3cc2OC)cc1	33.4	19.7	27.9	5.2	80.3*	16.5
C=CCc1cccc(/C=N/NC(=O)C(C)Nc2cccc(C)c2)c1O (stereo not drawn)	13.3	29.0	9.0	11.5	59.6*	24.5
O=[N+]([O-])c1ccc(-c2cn(-c3ccccc3F)c(=S)[nH]2)cc1	2.6	2.8	-0.6	-4.9	-1.4	12.5
COc1ccc(S(=O)(=O)N2CCC(C(=O)NCCC(=O)NCc3ccccc3OC)CC2)cc1	-1.9	9.4	17.1	5.7	-0.7	20.5
COc1ccc(S(=O)(=O)Nc2cccc(S(=O)(=O)N3CCCCCC3)c2)cc1	19.3	nt	nt	-13.7	4.1	nt
CCOC(=O)c1cnc2c(c(C3CC3)nn2C)c1N1CCOCC1	-3.4	-44.5	5.0	-13.7	-2.5	-4.7
COc1ccc(C)cc1S(=O)(=O)N(C)CC(=O)N1CCN(C)CC1	39.6*	12.0	10.3	8.2	6.9	13.0
SMILES	NALP1 yeast inh	TIM10 inh	tim23-1 inh	PfHsp90 yeast 2	SKKanGAS inh	tim10-1 inh
CC(/C=C/c1ccco1)=N\NC(=O)c1cc(Cl)ccc1O	-5.7	2.6	3.6	-9.3	69.8*	9.8
CC(=O)c1ccc(OCc2cc(C(=O)N3CCOCC3)no2)cc1	-2.8	2.9	1.6	-13.8	-1.0	-0.9
O=C(Nc1ccc(Cl)c(Cl)c1)Nc1nccs1	nt	27.7	12.0	-159.4	54.7*	16.3
Oc1ccc(Br)cc1/C=N/Nc1ncc(-c2ccccc2)cn1	7.9	17.9	5.7	-11.6	82.7*	17.9
O=C1C(c2ccc(F)cc2)N(Cc2ccc3c(c2)OCO3)C(=O)CN1C1CCCC1 (stereo not drawn)	10.4	14.5	27.5	8.9	3.8	29.4
COC(=O)COc1ccccc1C(N)=O	0.3	-4.6	10.4	12.1	-4.1	-1.7
